The source of these data is PubChem BioAssay AID488890 (Southern Research Specialized Biocontainment Screening …, 2010).

Out of some 320,000 compounds screened, about 1,300 (0.41%) were called active. Not shown: some 3% with an inconclusive outcome. How the calls were made is not given here. Not all results are given here. Entries with a potency or affinity are not part of this list.

The assay in a line: growth inhibition of non-replicating M. tuberculosis (AID 488890).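 Further: plate controls were DMSO cells for no effect and high antibiotic wells for full effect.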 Particulars: Mycobacterium tuberculosis non-replicating, at 25 µM, stronger effect = higher value.
For orientation: inhibition means the relative decrease from the control value, in per cent. Regarding `CCOC(=O)C1CCCN(S(=O)(=O)c2c(C)noc2C)C1` (stereo not given), the inhibition is -14.5%.
As to `CC(C)CN(C(=O)COC(=O)c1cccn1C)c1c(N)n(Cc2ccccc2)c(=O)[nH]c1=O`, the inhibition was found to be 16.9%.
On to `CC(=O)Oc1ccc(/C=C2/Oc3ccccc3C2=O)cc1`, for which the inhibition was determined as 36%.
The value for `CCOC(=O)Oc1ccc(/C=C2\N=C(C)OC2=O)cc1` was -12.5%.
For the molecule `COc1ncnc(OC)c1S(=O)(=O)NCc1ccccc1`, the inhibition is -2.39%.
Turning to `CCOc1ccc(CC(=O)N/N=C/c2cccnc2)cc1`, the inhibition was -5.71%.
Regarding `CCOc1ccc(OCc2cccc(C(=O)N/N=C/c3cccnc3)c2)cc1`, the inhibition was found to be 59.6%.
For the molecule `Cc1[nH]n2cnnc2c(=O)c1Br`, the inhibition was -1.45%.
Consider `COc1ccc(-c2nc(NC(=O)Cn3cnnn3)sc2C)cc1`, for which the inhibition is 13.2%.
In the case of `CCc1cc(C(=O)OCC(=O)N2CCC(c3ccccc3)=N2)sc1C`, the inhibition was found to be 65.9%.
On to `O=C(Cc1ccccc1[N+](=O)[O-])OCC(=O)c1c[nH]c2ccccc12`, for which the inhibition was determined as 4.48%.
As to `CCOC(=O)c1c(C)[nH]c(C)c1C(=O)COC(=O)c1cccs1`, the inhibition was found to be 28.9%.
The value for `Cc1[nH]c2ccccc2c1C(=O)COC(=O)c1ccccc1O` was 31.1%; that for `O=C(OCC(=O)c1c[nH]c2ccccc12)c1cccc([N+](=O)[O-])c1` was -14.6%.
In the case of `Cc1cc(C(=O)OCC(=O)N2CCC(c3ccccc3)=N2)ccc1[N+](=O)[O-]`, the inhibition was found to be 22.1%.
The result for `Cc1cccc(C(=O)OCC(=O)c2c(C)[nH]c3ccccc23)c1O` reads 3.19%; that for `CCOC(=O)c1c(C)[nH]c(C)c1C(=O)COC(=O)/C=C/c1ccccc1[N+](=O)[O-]`, 46.8%.
For the molecule `O=C(NCCCCl)C1CC(=O)N(CCc2ccc(F)cc2)C1` (stereo not given), the inhibition worked out at 5.65%.
Regarding `O=C(O)c1cc(N2C(=O)C3CCCCC3C2=O)ccc1NCc1cccnc1` (stereo not given), the inhibition is 4.47%.
As for `CCN(CC)C(=O)Cn1cc(C(=O)C(=O)NCc2cccnc2)c2ccccc21`, the inhibition is -4.61%.
As to `COc1cc(OC)cc(C(C(=O)NC2CCCCC2)N(C(=O)c2ccno2)c2ccccc2)c1` (stereo not given), the inhibition worked out at 8.21%.
For `Cc1ccc(CN2CC(C(=O)Nc3ncccc3C)CC2=O)cc1` (stereo not given), the inhibition was -7.14%.
Regarding `COc1cccc(/C=N/NC(=O)c2nnn(-c3nonc3N)c2-c2cccs2)c1`, the inhibition worked out at 7.66%.
The result for `COc1ccc(C(=O)COC(=O)c2ccc(OC)c(OC)c2)cc1OC` reads 3.56%; that for `COc1ccc(C(=O)OCC(=O)Nc2ncc([N+](=O)[O-])s2)cc1OC`, -11.2%; that for `O=C(CSc1nc(=O)n(CCCN2CCOCC2)c2c1CCCC2)Nc1ccccc1Cl`, 11.7%.
Consider `CCOc1ccc(OCCCC(=O)NC2=NCCS2)cc1`, for which the inhibition came to 40.7%.
In the case of `CC(C)(C)c1ccc(OCCC(=O)NC2=NCCS2)cc1`, the inhibition came out at 66.8%.
As to `CCn1c(C)nc2c(=O)oc3ccccc3c21`, the inhibition is -3.87%.
The value for `CC(C)Cn1cnc2c(=O)oc3ccccc3c21` was -17.9%; that for `O=c1oc2ccccc2c2c1nnn2CCO` was 97.3%.
The value for `CCC(C)n1cnc2c(=O)oc3ccccc3c21` (stereo not given) was -10.2%; that for `CN(C)CCn1nnc2c(=O)oc3ccccc3c21` was -13.7%.
As to `Cc1ccc(-n2nnc3c(=O)oc4ccccc4c32)cc1`, the inhibition turned out to be 6.67%.
Regarding `CSc1n[nH]c(/N=C/c2oc(O)c3ccccc23)n1`, the inhibition was -21.1%.
Turning to `O=C(CNC(=O)c1ccc(Cl)cc1)NC1CCCCC1`, the inhibition is -2.3%.
Take `CN(CC(=O)Nc1ccc(N2CCOCC2)cc1)C(=O)c1cc(F)c(F)cc1Cl`: the inhibition was -5.8%.
The result for `CCc1ccc(C(=O)COC(=O)CNC(=O)Cc2ccccc2)cc1` reads 47.9%.
As to `Cc1csc(N2CCCC2c2nc3cc(Cl)c(N4CCCCC4)cc3n2CCOCCO)n1` (stereo not given), the inhibition amounted to 5.44%.
As to `CNCc1ccccc1OCc1ccccc1F`, the inhibition amounted to 8.9%.
As to `CC(=O)Oc1ccc2nc(-c3ccco3)oc(=O)c2c1`, the inhibition came to 42%.
For the molecule `O=C(COc1ccc([N+](=O)[O-])cc1)Nc1cccnc1`, the inhibition came to 51.3%.
Take `O=C(CCCOc1ccccc1)Nc1cccnc1`: the inhibition stood at 44.6%.
Regarding `N#Cc1ccc(OCC(=O)Nc2ccncc2)cc1`, the inhibition stood at 46.2%.
For the molecule `N#Cc1ccc(OCC(=O)Nc2nc(-c3cccnc3)cs2)cc1`, the inhibition was -5.75%.
As to `COc1ccc(/C=N/NC(=O)c2ccc3c(c2)OCO3)c(C(=O)O)c1OC`, the inhibition is 37.5%.
Consider `NS(=O)(=O)c1ccc(CCNC(=S)Nc2ccc(F)cc2)cc1`, for which the inhibition turned out to be 30%.
For `O=C(c1cccc(F)c1)N1CCN(C(=O)C2CC2)CC1`, the inhibition is 0.47%.
In the case of `C[C@@H]1CN([C@H](C)CO)C(=O)c2cc(NC(=O)C3CCCCC3)ccc2O[C@@H]1CN(C)Cc1ccc(C(F)(F)F)cc1`, the inhibition was found to be 28%.
The value for `CC(=O)c1ccc(NC(=O)Cc2cccs2)cc1` was 47%; that for `COC(=O)C1=C(c2ccc(F)cc2OCc2ccccc2)C[C@@H]2CC[C@H]1N2C(=O)NC1CCCCC1` was 39.2%.
As for `COc1ccc(/C(C)=N/Nc2nc3ccccc3nc2C)cc1`, the inhibition is -2.93%.
On to `COc1ccc(/C(C)=N/Nc2nc3ccccc3nc2C)cc1OC`, for which the inhibition came to 18.1%.
`N#Cc1ccc(COC(=O)c2cccnc2Cl)cc1`: the inhibition was found to be 57%.
For `Cc1ccc(-c2cc(C(F)(F)F)n3ncc(C(=O)N4CCCc5ccccc54)c3n2)cc1`, the inhibition turned out to be 9.06%.
Consider `COC(=O)c1ccc(/C=C/C(=O)OCC(=O)NCc2cccs2)cc1`, for which the inhibition was found to be 13.7%.
Regarding `CN1CCCC(C(=O)c2ccc(Cl)cc2)C1` (stereo not given), the inhibition was determined as 2.9%.
With `CN1CC(C(=O)c2ccccc2)C(C(=O)c2ccccc2)C1` (stereo not given), the inhibition amounted to 14.7%.
`CC1CN(C(=O)c2cccs2)CC(C)O1` (stereo not given): the inhibition was -2.97%.
With `CN1CCCC(C(=O)c2ccccc2)C1` (stereo not given), the inhibition is -7.66%.
The result for `CN1CCC(NC(=O)c2cccs2)CC1` reads -14.8%; that for `CN1CC(C(=O)c2ccc(Cl)cc2)C(c2ccc(Cl)cc2Cl)C1` (stereo not given), 55.7%; that for `CC(=O)Oc1ccc(S(=O)(=O)c2ccc(OC(C)=O)cc2)cc1`, -5.93%.
Regarding `Cc1ccc(S(=O)(=O)Nc2ccc3c(c2)C(=O)N([C@H](C)CO)C[C@H](C)[C@@H](CN(C)C(=O)Nc2ccc(C(F)(F)F)cc2)O3)cc1`, the inhibition came out at 46.2%.
The value for `COc1cccc(-c2nn(-c3ccccc3)cc2CN(C)Cc2ccno2)c1` was 2.32%.
For `S=c1[nH]nc(Cc2ccc(Cl)cc2)n1-c1ccc2c(c1)OCCO2`, the inhibition was -2%.
As for `O=C(Nc1ccc(S(=O)(=O)Nc2nccs2)cc1)C1CCCCC1`, the inhibition came to 60.2%.
In the case of `O=C(NC(=S)Nc1ccc(S(=O)(=O)Nc2nccs2)cc1)C1CC1`, the inhibition was 23.6%.
Turning to `Cc1ccc(C(=O)NNC(=O)c2ccc(C)cc2)cc1`, the inhibition is -1.12%.
The value for `Cc1ccc(C(=O)NC(=S)NNC(=O)CC#N)cc1` was 39.8%; that for `Cc1cc(C(=O)N2CCN(c3ncccn3)CC2)nn1C` was -1.81%; that for `COc1cccc(/C=C/C(=O)OCCN2C(=O)c3ccccc3C2=O)c1` was 24.5%.
`CC1(C)C(=O)OC(c2cccc([N+](=O)[O-])c2)C2(CCCCC2)C1=O` (stereo not given): the inhibition worked out at 12.6%.
As to `COc1ccc(C2(CNC(=O)c3ccccc3)CCOCC2)cc1`, the inhibition was -1.08%.
As for `COC(=O)c1ccc(NC(=O)c2ccccc2-c2ccccc2C(=O)O)cc1`, the inhibition was 65.6%.
The value for `CC(=O)c1ccc(NC(=O)c2ccccc2-c2ccccc2C(=O)O)cc1` was 78.9%; that for `COC(=O)C[C@H](NC(=O)Cn1cnc2c(SC)nc(N)nc21)C(=O)OC` was -10.4%.
With `CC(=O)c1ccc(NC(=O)CNC2CCCCC2)cc1`, the inhibition is -1.52%.
Consider `Cc1c(N=c2c(=O)c3ccccc3c2=O)c(=O)n(-c2ccccc2)n1C`, for which the inhibition is -4.23%.
As to `CCC/C(O)=C1\C(=O)CC(C)(C)CC1=Nc1ccccc1O`, the inhibition stood at 2.5%.
Turning to `CC1c2[nH]c3ccccc3c2C[C@H]2C(=O)N(CCCN(C)C)CC(=O)N12` (stereo not given in full), the inhibition was -5.98%.
Regarding `Cc1ccc(C(=O)Nc2ccc(NC(=O)c3ccc(C)o3)cc2)o1`, the inhibition amounted to 0.92%.
For `Cc1ccc(C(=O)CCNc2ccccc2)o1`, the inhibition is -1.75%.
As to `Cc1ccc(NC(=O)COC(=O)c2cc(=O)c3ccccc3o2)c(Br)c1`, the inhibition amounted to 6.59%.
Take `Cc1cc(/C=C2\SC(=S)NC2=O)c(C)n1C1CC1`: the inhibition worked out at 43.8%.
With `CCN1C(=O)C(=Cc2cc(C)n(C3CC3)c2C)C(=O)N(CC)C1=S`, the inhibition turned out to be 69.5%.
With `CCCS(=O)(=O)C/C(N)=N/OC(=O)c1ccc(Cl)cc1`, the inhibition was 3.52%.
Consider `COc1ccc(NC(=O)CN(C)CC(=O)Nc2ccccc2SC)cc1`, for which the inhibition is -4.75%.
On to `Cc1ccc(C)c(-c2csc(NC(=O)c3c(C)noc3C)n2)c1`, for which the inhibition is -15%.
For `O=C(NNc1nc2c(F)cc(F)cc2s1)c1ccccc1`, the inhibition was -1.93%.
As for `CCOCC(=O)Nc1nc2ccc(OCC)cc2s1`, the inhibition was 80%.
On to `Cc1onc(-c2ccccc2)c1C(=O)Nc1nc(-c2cc(F)ccc2F)cs1`, for which the inhibition is -10.6%.
Take `Cc1csc(NC(=O)c2cnccn2)n1`: the inhibition amounted to 16.7%.
`O=C(Nc1nc(-c2cc(F)ccc2F)cs1)C1=COCCO1`: the inhibition is 22.8%.
For `O=C(Nc1nc2c(F)cc(F)cc2s1)c1ccco1`, the inhibition amounted to 36.2%.
The result for `COCC(=O)Nc1nc2ccc(C)cc2s1` reads 49%; that for `CC(C)Cc1ccc(CN2CCCC(NC(=O)CCN3CCOCC3)C2)cc1` (stereo not given), 34.5%; that for `CCS(=O)(=O)N1CCC(C(=O)Oc2ccc(C(=O)OC)cc2)CC1`, 4.94%.
With `Cc1cnc(NC(=O)c2ccncc2)s1`, the inhibition was -17.1%.
Take `Cc1ccc2nc(NC(=O)COC(=O)c3ccccn3)sc2c1`: the inhibition came to 76.5%.
Consider `O=C(Nc1nc2ccc(F)cc2s1)Oc1ccccc1`, for which the inhibition is 6.26%.
Consider `Cc1ccc2nc(NC(=O)c3ccccc3F)sc2c1`, for which the inhibition was 2.6%.
With `O=C(Nc1nc2ccc(F)cc2s1)c1cccs1`, the inhibition came out at 33.5%.
With `CSc1ncccc1C(=O)Nc1ncc(C)s1`, the inhibition came out at 13.3%.
For the molecule `CCc1ccc(C(=O)NNc2cc(Cl)cc(Cl)c2)cc1`, the inhibition turned out to be 67.2%.
The result for `CN(C)c1ccc(NC(=O)CCCCCn2nnc3ccccc3c2=O)cc1` reads 2.13%; that for `O=[N+]([O-])c1cccc(-c2nnc(-c3ccccc3)o2)c1`, 75.3%; that for `O=[N+]([O-])c1cccc(-c2nnc(-c3ccccc3F)o2)c1`, 35.9%.
`Cc1ccc(C(=O)Nc2ccc(C(=O)N/N=C/c3ccc(C)o3)cc2)cc1`: the inhibition was found to be 9.26%.
The value for `Cc1cccc(NC(=O)CCNS(=O)(=O)c2ccc(Cl)cc2)c1` was -5.22%; that for `CCOC(=O)C1(Cc2ccc(OC)cc2)CCN(C(=O)CN2CCOC2=O)CC1` was -7.21%.
The result for `CN(C)S(=O)(=O)c1ccc(Oc2ccccc2)cc1` reads 27.6%; that for `CN(C)S(=O)(=O)c1ccc(C(=O)OCCc2ccccc2)cc1`, 42.9%.
Consider `COc1cc(/C=N/Nc2ccc(Cl)c(C(=O)O)c2)ccc1OC(=O)c1ccc(F)cc1`, for which the inhibition was determined as 52.6%.
For `O=C(NC(NNc1ccc([N+](=O)[O-])cc1)(C(F)(F)F)C(F)(F)F)c1ccc(F)cc1`, the inhibition was found to be 29.8%.
